Source: PubChem BioAssay (The Scripps Research Institute Molecular Screening Center)
KLK7 zymogen act: activates the human kallikrein-7 zymogen | 370,000 tested, 0.9% active | AID 652039 | P49862 | purified proKLK7, EDANS-DABCYL substrate fluorescence; 100% is mature enzyme control, 0% vehicle | activation, % at 7 µM;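 active means activation above the mean of all tested compounds plus 3 SD, computed per campaign excluding outliers beyond control limits, cut at about 13% in these data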
ADAM17 inh: inhibits human ADAM17 | P78536 | recombinant ADAM17, EDANS/DABCYL FRET peptide cleavage | inhibition, % at 6.95 µM | 370,000 tested, 0.83% active;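 active means inhibition above the mean of compounds lying between control limits plus 3 SD, set per campaign, cut at about 8.5% in these data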
PLC-gamma1 inh: inhibitors of human phospholipase C gamma1; purified PLC-gamma1, fluorogenic substrate, fluorescence; inhibition, % at 12.2 µM; 370,000 tested, 0.84% active; AID 720700; in the data active means inhibition above about 9.5%
Target sequence (P19174 whole entry, looked up): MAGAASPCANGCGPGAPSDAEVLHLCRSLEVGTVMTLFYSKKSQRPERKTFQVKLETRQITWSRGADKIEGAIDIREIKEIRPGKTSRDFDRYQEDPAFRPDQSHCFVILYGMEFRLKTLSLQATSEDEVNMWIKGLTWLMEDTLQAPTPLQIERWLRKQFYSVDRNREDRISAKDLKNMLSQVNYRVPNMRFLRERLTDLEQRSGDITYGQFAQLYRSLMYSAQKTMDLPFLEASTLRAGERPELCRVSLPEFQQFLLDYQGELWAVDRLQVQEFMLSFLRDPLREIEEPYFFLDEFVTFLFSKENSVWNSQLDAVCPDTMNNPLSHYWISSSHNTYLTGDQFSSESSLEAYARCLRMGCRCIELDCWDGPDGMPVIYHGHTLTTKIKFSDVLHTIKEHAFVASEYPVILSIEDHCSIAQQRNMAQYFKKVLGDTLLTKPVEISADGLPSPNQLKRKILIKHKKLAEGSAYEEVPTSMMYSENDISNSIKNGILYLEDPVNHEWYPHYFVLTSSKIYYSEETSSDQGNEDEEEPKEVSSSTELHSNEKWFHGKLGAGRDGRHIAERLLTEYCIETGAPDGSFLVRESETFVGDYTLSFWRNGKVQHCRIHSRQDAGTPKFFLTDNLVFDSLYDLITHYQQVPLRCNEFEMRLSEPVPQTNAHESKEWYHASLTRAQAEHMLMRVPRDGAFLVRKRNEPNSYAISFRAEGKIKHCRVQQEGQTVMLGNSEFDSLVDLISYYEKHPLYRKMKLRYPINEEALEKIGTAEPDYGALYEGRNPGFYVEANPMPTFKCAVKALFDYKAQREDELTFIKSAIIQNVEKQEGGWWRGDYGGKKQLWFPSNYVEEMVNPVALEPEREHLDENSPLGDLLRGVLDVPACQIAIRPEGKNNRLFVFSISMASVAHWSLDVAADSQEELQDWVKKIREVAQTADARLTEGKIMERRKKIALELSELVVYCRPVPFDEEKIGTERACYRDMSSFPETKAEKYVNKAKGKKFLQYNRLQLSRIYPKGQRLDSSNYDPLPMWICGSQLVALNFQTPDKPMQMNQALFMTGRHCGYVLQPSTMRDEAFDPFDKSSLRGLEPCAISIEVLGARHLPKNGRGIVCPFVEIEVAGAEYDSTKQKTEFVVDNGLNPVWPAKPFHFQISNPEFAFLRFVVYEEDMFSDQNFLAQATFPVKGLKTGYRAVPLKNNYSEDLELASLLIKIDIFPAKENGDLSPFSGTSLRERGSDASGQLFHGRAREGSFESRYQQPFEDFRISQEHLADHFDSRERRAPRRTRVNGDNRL
PLC-beta3 inh: inhibitors of human phospholipase C beta3 | Purified PLC-beta3, fluorogenic substrate, fluorescence | inhibition, % at 12.2 µM | Q01970 | 370,000 tested, 0.18% active
ADAM10 inh: inhibits human ADAM10. O14672. recombinant ADAM10, EDANS/DABCYL FRET peptide cleavage, 3 h. inhibition, % at 7 µM. 370,000 tested, 0.62% active. AID 720582;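 active means inhibition above a per-campaign cutoff equal to the mean of compounds falling between control-based bounds plus 3 SD, cut at about 20% in these data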
PLCg1 ctr: inhibits human PLC-gamma1 in PLC-beta3 counter-screen. shares compounds with PLC-gamma1 inh. purified PLC-gamma1, fluorogenic substrate, fluorescence. inhibition, % at 12.3 µM. 3,300 tested, 3.1% active. AID 743258; in the data active means inhibition above about 9.5%
PLCb3 confirm: confirmation of human PLC-beta3 inhibitors; 3,300 tested, 1% active; inhibition, % at 12.3 µM; purified PLC-beta3, fluorogenic substrate fluorescence; shares compounds with PLC-gamma1 inh; AID 743261
Each line names hits and unclear results; the compound was inactive in the other large screens (follow-up assays come after a bar, where shown); ! = not confirmed by another sample. In the library only some 2.9% were active in any assay of this set; here they are far more common. Unless noted, no stated cut-off is given here; in the data, active means inhibition above about 11%; inactive means the rest.

C[C@@H]1ON(C)[C@H]2C[C@H]3c4cc(N5CCCCC5)ccc4CCN3C[C@@H]12	none
O=C1CS(=O)(=O)c2ccccc2N1	PLC-gamma1 inh 23.6 | PLCg1 ctr 21.4 | PLCb3 confirm inactive
COc1cc2c(c(O)c1OC)C1Cc3ccc(OC)c(OC)c3CN1CC2 (stereo not drawn)	none
Cc1ccc(NC(=S)N/C(=N/S(=O)(=O)c2ccccc2)c2ccccc2)cc1	PLC-gamma1 inh 16.5! | PLCg1 ctr inactive | PLCb3 confirm inactive
COc1cc(OC)c(S(=O)(=O)Nc2ccccc2NC(=O)CN2CCOCC2)cc1NC(C)=O	PLC-gamma1 inh 14.6 | PLCg1 ctr inactive | PLCb3 confirm inactive
CC1Cn2c(Cc3ccccc3)nnc2S1 (stereo not drawn)	PLC-beta3 inh 14 | PLCg1 ctr inactive | PLCb3 confirm inactive
COC(=O)c1ccc(/C=N/N2CCN(Cc3ccccc3Cl)CC2)cc1	none
CC(=O)Nc1ccc(S(=O)(=O)N2c3ccc(F)cc3CCC2C)cc1 (stereo not drawn)	PLC-gamma1 inh 10 | PLCg1 ctr inactive | PLCb3 confirm inactive
Cc1cn([C@H]2C[C@H](O)[C@@H](CCC(=O)NCc3ccc(N(C)C)cc3)O2)c(=O)[nH]c1=O	none
Cc1ccc2nc3sc(C(=O)N4CCN(C)CC4)cc3cc2c1	none (no result: KLK7 zymogen act)
O=C(N/N=C/c1cccc(F)c1)c1c(O)c2c([nH]c1=O)CCCC2	PLC-beta3 inh 12.1 | PLCg1 ctr inactive | PLCb3 confirm inactive
COc1ccccc1-n1cnc(N)c1C(=O)c1ccccc1	PLC-gamma1 inh 12.2 | PLCg1 ctr inactive | PLCb3 confirm inactive
COC(=O)N1C[C@@H]2Oc3nccnc3O[C@@H]2C[C@@H]1c1ccccc1Br	none
O=[N+]([O-])c1ccc(Nc2ccccc2O)c([N+](=O)[O-])c1	PLC-gamma1 inh 9.5 | PLCg1 ctr inactive | PLCb3 confirm inactive
O=C(NCCc1nc2ccccc2n1CCOc1cc(F)ccc1F)C1CCCCC1	PLC-gamma1 inh 10.9, PLC-beta3 inh 10.7 (no result: KLK7 zymogen act) | PLCg1 ctr inactive | PLCb3 confirm inactive
Cc1cc(-c2n[nH]c(=S)n2N=Cc2ccc(OCc3ccccc3)cc2)n[nH]1	none
Cc1c(C(=O)N2CCCCC2)nnn1-c1nonc1N	PLC-gamma1 inh 18.6 | PLCg1 ctr inactive | PLCb3 confirm inactive
CCOC(=O)C1CCN(C(=O)c2ccc(Br)o2)CC1	PLC-gamma1 inh 10 | PLCg1 ctr inactive | PLCb3 confirm inactive
COC(=O)[C@]12C[C@H](CC(=O)NCc3ccc(OC)c(OC)c3)C(=O)N(CCc3ccc(OC)c(OC)c3)C1=C[C@H](C(C)(C)C)O[C@@H]2C	none
O=C(NCc1ccco1)Nc1ccc(Br)cc1	none
CCOC(=O)C1CCN(C(=O)c2c(-c3c(F)cccc3Cl)noc2C)CC1	PLC-gamma1 inh 10 | PLCg1 ctr inactive | PLCb3 confirm inactive
CCOc1ccc(CCNC(=O)COC(=O)c2ccc(OC)c(OC)c2OC)cc1OCC	none
CCOC(=O)N[C@H](C(=O)N1CCC[C@H]1C(=O)NCc1ccccc1)C(C)C	none
Cc1ccc(OCCn2ccnc2)c([N+](=O)[O-])c1	PLC-gamma1 inh 13 | PLCg1 ctr inactive | PLCb3 confirm inactive
Cc1cc(C)nc(N/N=C/c2ccccc2Cl)n1	none
Cc1ccc(-c2cccc3[nH]cc(C)c23)s1	none
OCc1nc2ccccc2n1CCCCOc1ccccc1	none
COc1cc(/C=C/c2nc3ccccc3s2)cc(OC)c1O	none
CCOC(=O)c1c(S(=O)(=O)Nc2ccc(F)cc2Cl)c(C)n(C)c1C	PLC-gamma1 inh 11 | PLCg1 ctr inactive | PLCb3 confirm inactive
CCCCOCCCNC(=O)C[C@H]1C[C@@]2(C(=O)OC)C(=C[C@H](COCc3ccccc3)O[C@@H]2C)N(CCc2ccc(OC)c(OC)c2)C1=O	none
COc1cccc(NC(=O)Nc2ccncc2)c1	PLC-beta3 inh 11.2 | PLCg1 ctr inactive | PLCb3 confirm inactive
CC(=O)NC(CCS(C)(=O)=O)C(=O)Nc1cc(C)on1 (stereo not drawn)	PLC-gamma1 inh 10.5 | PLCg1 ctr inactive | PLCb3 confirm inactive
Cc1ccc(OCCCCNC(C)c2ccccc2)c(C)c1 (stereo not drawn)	PLC-gamma1 inh 13 | PLCg1 ctr inactive | PLCb3 confirm inactive
